Test results: publication PMC7862700, “An all-to-all approach to the identification of sequence-specific readers for epigenetic DNA modifications on cytosine”

Key:
Experiment in all cases: DAPPL (digital affinity profiling via proximity ligation, sequencing); 10 mM Tris-HCl pH 7.5, 50 mM NaCl, 1 mM DTT, 4% glycerol, room temperature, 30 min; GST-TFs on glutathione beads, 16-mer random dsDNA library, 0.1% formaldehyde crosslink after washing; high values mean tight binding
Conditions in all cases: protein: recombinant; tags: N-terminal GST; dsDNA, one strand shown
[1] = target: T1, GABPA (Homo sapiens, UniProt Q06546 1-454)
T1 sequence: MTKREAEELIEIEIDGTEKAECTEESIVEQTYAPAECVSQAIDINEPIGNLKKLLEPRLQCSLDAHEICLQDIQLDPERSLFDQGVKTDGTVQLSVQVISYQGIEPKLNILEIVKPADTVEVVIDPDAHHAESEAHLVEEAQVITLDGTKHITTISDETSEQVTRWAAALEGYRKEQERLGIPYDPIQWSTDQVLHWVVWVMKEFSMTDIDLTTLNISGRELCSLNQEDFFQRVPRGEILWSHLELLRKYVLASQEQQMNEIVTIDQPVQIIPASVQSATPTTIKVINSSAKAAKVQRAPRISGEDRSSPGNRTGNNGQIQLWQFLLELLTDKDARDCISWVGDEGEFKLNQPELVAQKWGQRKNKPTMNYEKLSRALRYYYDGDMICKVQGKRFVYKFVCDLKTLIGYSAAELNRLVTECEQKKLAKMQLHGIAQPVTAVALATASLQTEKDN
Summary of the method: (§1)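 The binding signal reported is, for every hexamer, its read frequency for a factor over its read frequency for the tag-only sample. Reads came from pools of yeast-expressed, GST-fused human transcription factors on glutathione beads, barcoded with DNA and mixed with that sample, which were incubated with 200 nmole of a random double-stranded 16-mer DNA library in Tris/NaCl/DTT/glycerol buffer at room temperature for 30 min. After washing, the pools were crosslinked with 0.1% formaldehyde, proximity-ligated with BsaI/T4 ligase for 1 h at 37 °C, PCR-amplified and sequenced on an Illumina NextSeq500.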

[2] = target: ELF1 (Homo sapiens, UniProt P32519 1-619)
Summary of the method: as §1

[3] = target: T2, EHF (Homo sapiens, UniProt Q9NZC4 1-300)
T2 sequence: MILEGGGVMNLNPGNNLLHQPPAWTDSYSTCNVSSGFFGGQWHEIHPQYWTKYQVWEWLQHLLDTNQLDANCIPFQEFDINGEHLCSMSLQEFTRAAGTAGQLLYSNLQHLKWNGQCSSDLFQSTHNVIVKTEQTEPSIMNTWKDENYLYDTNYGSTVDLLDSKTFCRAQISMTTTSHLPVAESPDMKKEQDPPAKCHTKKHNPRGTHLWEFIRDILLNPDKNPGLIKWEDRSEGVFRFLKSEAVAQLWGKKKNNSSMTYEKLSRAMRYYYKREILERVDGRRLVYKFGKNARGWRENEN
Summary of the method: as §1

[4] = target: T3, FEV (Homo sapiens, UniProt Q99581 1-238)
T3 sequence: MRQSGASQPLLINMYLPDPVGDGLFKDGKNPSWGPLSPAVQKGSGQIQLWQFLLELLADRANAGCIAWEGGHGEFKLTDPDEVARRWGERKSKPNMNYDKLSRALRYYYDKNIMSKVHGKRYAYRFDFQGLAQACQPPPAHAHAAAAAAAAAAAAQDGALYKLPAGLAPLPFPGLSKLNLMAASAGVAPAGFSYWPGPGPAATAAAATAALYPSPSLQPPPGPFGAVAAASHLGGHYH
Summary of the method: as §1

[5] = target: ETV5 (Homo sapiens, UniProt P41161 1-510)
Summary of the method: as §1

[6] = target: T4, ELK4 (Homo sapiens, UniProt P28324-2 1-405)
T4 sequence: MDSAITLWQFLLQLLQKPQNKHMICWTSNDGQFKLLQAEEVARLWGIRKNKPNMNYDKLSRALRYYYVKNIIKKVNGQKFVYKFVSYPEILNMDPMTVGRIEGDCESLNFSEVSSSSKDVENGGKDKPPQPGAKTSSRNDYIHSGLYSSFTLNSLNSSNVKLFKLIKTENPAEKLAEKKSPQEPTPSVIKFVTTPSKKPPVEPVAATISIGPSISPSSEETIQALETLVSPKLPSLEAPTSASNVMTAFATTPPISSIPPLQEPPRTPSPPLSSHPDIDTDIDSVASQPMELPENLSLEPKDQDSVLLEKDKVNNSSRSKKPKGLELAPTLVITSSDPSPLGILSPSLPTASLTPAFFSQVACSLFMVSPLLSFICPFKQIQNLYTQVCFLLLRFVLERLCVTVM
Summary of the method: as §1

[7] = target: ETV1 (Homo sapiens, UniProt P50549 1-477)
Summary of the method: as §1

[8] = target: T5, SPDEF (Homo sapiens, UniProt O95238 1-335)
T5 sequence: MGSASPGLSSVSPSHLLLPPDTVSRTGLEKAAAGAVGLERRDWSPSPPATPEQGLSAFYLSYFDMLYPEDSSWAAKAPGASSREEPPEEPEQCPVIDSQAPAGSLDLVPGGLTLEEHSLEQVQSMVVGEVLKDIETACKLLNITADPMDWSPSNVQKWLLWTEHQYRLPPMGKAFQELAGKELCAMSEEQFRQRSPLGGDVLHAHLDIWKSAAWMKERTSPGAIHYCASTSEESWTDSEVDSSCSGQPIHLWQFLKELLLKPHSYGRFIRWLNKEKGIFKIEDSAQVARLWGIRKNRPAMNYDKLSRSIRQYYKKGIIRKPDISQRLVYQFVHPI
Summary of the method: as §1

[9] = target: T6, ETV7 (Homo sapiens, UniProt Q9Y603 1-341)
T6 sequence: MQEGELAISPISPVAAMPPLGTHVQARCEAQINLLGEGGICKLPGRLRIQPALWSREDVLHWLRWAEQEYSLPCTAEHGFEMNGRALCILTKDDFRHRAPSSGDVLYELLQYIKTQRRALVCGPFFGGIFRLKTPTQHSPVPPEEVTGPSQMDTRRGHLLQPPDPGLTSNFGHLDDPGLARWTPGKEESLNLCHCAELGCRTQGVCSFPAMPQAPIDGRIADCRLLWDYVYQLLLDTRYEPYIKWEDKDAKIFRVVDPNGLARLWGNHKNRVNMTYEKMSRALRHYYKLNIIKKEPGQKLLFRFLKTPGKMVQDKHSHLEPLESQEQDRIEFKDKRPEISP
Summary of the method: as §1

[10] = target: ETV6 (Homo sapiens, UniProt P41212 1-452)
Summary of the method: as §1

[11] = target: T7, ELK1 (Homo sapiens, UniProt P19419 1-428)
T7 sequence: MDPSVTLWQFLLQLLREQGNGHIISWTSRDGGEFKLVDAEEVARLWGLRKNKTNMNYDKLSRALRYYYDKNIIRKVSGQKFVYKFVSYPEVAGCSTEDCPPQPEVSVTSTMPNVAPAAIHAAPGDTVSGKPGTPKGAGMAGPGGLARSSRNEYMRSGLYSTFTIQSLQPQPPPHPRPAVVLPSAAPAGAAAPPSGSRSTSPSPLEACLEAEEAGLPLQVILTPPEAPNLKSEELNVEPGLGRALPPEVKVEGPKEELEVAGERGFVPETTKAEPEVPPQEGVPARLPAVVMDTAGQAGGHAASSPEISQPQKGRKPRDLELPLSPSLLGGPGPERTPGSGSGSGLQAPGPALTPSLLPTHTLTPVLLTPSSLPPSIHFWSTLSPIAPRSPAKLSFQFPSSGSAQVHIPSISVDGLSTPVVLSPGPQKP
Summary of the method: as §1

[12] = target: T8, ERG (Homo sapiens, UniProt P11308 1-479)
T8 sequence: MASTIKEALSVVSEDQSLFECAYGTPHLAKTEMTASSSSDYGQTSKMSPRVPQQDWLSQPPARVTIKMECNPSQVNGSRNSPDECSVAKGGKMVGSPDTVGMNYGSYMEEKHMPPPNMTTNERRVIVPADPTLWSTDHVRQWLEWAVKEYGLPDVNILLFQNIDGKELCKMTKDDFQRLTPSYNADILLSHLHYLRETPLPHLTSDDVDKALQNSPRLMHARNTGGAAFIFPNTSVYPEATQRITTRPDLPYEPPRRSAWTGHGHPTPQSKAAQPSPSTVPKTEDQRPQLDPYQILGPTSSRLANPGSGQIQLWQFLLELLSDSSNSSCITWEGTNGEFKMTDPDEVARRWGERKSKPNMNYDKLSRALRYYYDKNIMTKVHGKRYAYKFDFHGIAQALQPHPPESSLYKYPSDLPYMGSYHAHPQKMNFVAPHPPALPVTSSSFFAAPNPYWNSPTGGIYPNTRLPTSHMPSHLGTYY
Summary of the method: as §1

[13] = target: SPIB (Homo sapiens, UniProt Q01892 1-262)
Summary of the method: as §1

[14] = target: T9, ELF3 (Homo sapiens, UniProt P78545 1-371)
T9 sequence: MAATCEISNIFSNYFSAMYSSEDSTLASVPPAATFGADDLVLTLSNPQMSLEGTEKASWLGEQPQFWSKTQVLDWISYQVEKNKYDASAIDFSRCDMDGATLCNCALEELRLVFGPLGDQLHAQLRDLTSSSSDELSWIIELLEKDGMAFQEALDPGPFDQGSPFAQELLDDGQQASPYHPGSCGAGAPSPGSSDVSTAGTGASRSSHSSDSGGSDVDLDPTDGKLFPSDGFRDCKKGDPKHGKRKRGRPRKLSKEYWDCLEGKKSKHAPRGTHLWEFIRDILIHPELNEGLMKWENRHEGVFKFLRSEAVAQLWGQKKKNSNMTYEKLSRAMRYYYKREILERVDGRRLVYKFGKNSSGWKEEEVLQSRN
Summary of the method: as §1

[15] = target: T10, ERF (Homo sapiens, UniProt P50548 1-548)
T10 sequence: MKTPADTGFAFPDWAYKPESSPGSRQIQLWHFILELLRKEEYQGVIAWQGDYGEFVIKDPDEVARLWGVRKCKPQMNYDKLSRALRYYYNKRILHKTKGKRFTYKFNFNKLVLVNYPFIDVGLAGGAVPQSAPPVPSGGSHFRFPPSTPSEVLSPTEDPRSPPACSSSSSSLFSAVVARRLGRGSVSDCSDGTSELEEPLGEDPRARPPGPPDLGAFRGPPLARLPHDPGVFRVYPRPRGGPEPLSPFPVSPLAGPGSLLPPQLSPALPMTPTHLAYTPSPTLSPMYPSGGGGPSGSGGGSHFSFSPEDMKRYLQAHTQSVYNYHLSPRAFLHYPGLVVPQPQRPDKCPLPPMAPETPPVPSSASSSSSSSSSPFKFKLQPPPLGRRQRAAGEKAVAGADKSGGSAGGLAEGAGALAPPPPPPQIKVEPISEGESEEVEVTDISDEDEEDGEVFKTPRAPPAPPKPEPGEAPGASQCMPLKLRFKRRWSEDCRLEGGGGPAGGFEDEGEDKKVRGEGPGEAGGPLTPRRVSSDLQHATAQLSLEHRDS
Summary of the method: as §1

[16] = target: T11, ETS2 (Homo sapiens, UniProt P15036 1-469)
T11 sequence: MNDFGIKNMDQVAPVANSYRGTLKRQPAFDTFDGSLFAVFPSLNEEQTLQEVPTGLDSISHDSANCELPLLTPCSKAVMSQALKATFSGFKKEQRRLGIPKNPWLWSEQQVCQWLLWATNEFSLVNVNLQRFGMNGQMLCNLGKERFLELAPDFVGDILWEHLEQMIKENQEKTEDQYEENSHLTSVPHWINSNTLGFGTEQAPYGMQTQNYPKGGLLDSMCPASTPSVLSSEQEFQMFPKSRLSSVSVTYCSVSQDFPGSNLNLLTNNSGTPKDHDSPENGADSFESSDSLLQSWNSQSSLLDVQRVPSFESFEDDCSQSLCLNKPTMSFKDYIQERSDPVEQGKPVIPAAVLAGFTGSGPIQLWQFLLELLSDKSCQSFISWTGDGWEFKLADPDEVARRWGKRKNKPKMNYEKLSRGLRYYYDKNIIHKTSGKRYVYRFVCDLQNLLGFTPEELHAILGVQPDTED
Summary of the method: as §1

[17] = target: T12, ETV3 (Homo sapiens, UniProt P41162-2 1-143)
T12 sequence: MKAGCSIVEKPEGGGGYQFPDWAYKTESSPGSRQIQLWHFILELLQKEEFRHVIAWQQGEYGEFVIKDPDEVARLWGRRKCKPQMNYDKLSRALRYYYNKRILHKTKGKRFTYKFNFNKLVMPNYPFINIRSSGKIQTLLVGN
Summary of the method: as §1

Chain of ETV5 (P41161 whole entry): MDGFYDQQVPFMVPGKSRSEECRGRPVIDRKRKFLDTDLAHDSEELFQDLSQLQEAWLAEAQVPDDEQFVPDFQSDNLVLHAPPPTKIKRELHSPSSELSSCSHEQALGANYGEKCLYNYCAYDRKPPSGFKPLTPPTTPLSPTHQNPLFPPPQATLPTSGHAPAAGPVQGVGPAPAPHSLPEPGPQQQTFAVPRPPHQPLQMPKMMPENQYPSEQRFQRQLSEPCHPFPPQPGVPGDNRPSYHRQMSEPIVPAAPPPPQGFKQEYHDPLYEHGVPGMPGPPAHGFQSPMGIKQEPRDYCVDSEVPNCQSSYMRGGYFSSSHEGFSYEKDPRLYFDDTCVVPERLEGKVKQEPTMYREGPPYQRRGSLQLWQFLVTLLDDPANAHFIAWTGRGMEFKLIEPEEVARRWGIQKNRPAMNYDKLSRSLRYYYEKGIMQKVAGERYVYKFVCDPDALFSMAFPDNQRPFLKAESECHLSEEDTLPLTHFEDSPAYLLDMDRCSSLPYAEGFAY
Chain of SPIB (Q01892 whole entry): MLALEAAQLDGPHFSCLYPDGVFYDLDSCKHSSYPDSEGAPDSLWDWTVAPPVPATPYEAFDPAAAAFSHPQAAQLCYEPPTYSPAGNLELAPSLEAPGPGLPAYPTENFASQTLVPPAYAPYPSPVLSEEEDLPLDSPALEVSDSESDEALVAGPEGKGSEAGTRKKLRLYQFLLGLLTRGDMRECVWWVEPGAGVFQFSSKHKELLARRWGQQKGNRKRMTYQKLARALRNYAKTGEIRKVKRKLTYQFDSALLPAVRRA
Chain of ELF1 (P32519 whole entry): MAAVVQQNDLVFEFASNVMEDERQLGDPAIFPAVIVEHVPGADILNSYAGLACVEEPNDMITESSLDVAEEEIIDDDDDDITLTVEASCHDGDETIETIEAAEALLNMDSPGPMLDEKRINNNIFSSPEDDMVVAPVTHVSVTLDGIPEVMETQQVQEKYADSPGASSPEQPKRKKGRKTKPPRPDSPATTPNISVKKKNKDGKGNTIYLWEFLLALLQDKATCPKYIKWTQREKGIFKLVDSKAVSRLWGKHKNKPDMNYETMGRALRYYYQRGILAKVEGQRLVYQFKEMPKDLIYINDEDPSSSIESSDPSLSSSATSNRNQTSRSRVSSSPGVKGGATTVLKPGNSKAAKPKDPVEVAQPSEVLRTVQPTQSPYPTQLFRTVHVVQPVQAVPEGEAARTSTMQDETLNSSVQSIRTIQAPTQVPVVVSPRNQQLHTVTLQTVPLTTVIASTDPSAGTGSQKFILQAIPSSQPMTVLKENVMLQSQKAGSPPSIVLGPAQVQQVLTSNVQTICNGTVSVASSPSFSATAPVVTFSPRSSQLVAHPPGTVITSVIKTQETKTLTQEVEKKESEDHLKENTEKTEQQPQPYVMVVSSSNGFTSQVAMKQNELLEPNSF
Chain of ETV1 (P50549 whole entry): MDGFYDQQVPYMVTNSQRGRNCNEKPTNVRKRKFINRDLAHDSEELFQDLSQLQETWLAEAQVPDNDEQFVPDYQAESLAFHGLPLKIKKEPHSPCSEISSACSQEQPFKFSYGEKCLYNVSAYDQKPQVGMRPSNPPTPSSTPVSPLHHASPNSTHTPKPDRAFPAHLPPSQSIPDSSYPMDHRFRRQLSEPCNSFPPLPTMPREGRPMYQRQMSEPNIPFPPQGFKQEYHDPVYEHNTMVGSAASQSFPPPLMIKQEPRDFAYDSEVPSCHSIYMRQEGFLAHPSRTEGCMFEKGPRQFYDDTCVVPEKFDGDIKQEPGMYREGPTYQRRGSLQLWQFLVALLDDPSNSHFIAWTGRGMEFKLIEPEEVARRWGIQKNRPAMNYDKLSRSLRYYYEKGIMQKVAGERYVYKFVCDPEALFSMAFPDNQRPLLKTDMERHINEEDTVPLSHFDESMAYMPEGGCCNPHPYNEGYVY
Chain of ETV6 (P41212 whole entry): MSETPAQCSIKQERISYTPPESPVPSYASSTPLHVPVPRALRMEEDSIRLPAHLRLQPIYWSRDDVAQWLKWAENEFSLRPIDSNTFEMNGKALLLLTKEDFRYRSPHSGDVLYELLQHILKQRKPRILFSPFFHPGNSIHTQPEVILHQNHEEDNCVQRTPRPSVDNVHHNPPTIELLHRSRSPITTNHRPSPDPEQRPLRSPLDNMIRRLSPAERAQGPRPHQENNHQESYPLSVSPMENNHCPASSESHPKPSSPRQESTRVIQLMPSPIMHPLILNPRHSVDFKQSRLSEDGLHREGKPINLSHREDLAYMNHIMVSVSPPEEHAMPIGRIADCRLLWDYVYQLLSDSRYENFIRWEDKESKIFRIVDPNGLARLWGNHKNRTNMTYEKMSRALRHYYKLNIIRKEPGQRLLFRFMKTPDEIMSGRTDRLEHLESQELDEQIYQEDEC

**Q.** How did the binding signal [1] turn out when GGCTAA was run?
**A.** 1.01 fold enrichment (6-mer frequency, TF over GST control)

**Q.** What about the binding signal [2] of the same sequence?
**A.** 1.04 fold enrichment (6-mer frequency, TF over GST control)

**Q.** And the binding signal [3]?
**A.** 1.01 fold enrichment (6-mer frequency, TF over GST control)

**Q.** What about the binding signal [4] of the same sequence?
**A.** 1.01 fold enrichment (6-mer frequency, TF over GST control)

**Q.** And the binding signal [5]?
**A.** 1.01 fold enrichment (6-mer frequency, TF over GST control)

**Q.** What about the binding signal [6] of the same sequence?
**A.** 1.04 fold enrichment (6-mer frequency, TF over GST control)

**Q.** And the binding signal [7]?
**A.** 1.03 fold enrichment (6-mer frequency, TF over GST control)

**Q.** What about the binding signal [8] of the same sequence?
**A.** 1 fold enrichment (6-mer frequency, TF over GST control)

**Q.** And the binding signal [9]?
**A.** 1 fold enrichment (6-mer frequency, TF over GST control)

**Q.** What about the binding signal [10] of the same sequence?
**A.** 1.04 fold enrichment (6-mer frequency, TF over GST control)

**Q.** How did the binding signal [11] turn out when TAGTAG was run?
**A.** 1.02 fold enrichment (6-mer frequency, TF over GST control)

**Q.** What about the binding signal [1] of the same sequence?
**A.** 1.01 fold enrichment (6-mer frequency, TF over GST control)

**Q.** And the binding signal [12]?
**A.** 1.01 fold enrichment (6-mer frequency, TF over GST control)

**Q.** And the binding signal [13]?
**A.** 1.02 fold enrichment (6-mer frequency, TF over GST control)

**Q.** And the binding signal [5]?
**A.** 1.04 fold enrichment (6-mer frequency, TF over GST control)

**Q.** And the binding signal [6]?
**A.** 1.02 fold enrichment (6-mer frequency, TF over GST control)

**Q.** And the binding signal [14]?
**A.** 1.1 fold enrichment (6-mer frequency, TF over GST control)

**Q.** What about the binding signal [15] of the same sequence?
**A.** 1.02 fold enrichment (6-mer frequency, TF over GST control)

**Q.** What about the binding signal [16] of the same sequence?
**A.** 1.06 fold enrichment (6-mer frequency, TF over GST control)

**Q.** And the binding signal [8]?
**A.** 1.02 fold enrichment (6-mer frequency, TF over GST control)

**Q.** What about the binding signal [17] of the same sequence?
**A.** 1.13 fold enrichment (6-mer frequency, TF over GST control)
